Assay results taken from PubChem BioAssay (NCI).
About 83,000 compounds went through this panel and 20% of them were active in at least one assay; those are over-represented in the sample as a whole.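 For each line, cells grew in 96-well plates with the test compound present at a single concentration for 48 hours.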 Calls of active or inactive are those of the source. Rule for the calls: active = growth percent below 10; inactive = the rest.

Test system: HL-60(TB) leukemia
Experiment: NCI-60 one-dose screen, 48 h (100 = growth as untreated, 0 = no growth, -100 = all killed)
Details: 10 µM unless noted

Question: For `Cc1ccc2nc(Cl)c(-c3nc4ccccc4o3)cc2c1`, which growth is on record?
Answer: The growth was 94.4% (inactive).

Question: For `COc1cc2ncnc(Nc3ccc4c(cnn4C(=O)Nc4ccccc4)c3)c2cc1OC`, which growth is on record?
Answer: Its growth is 83.5% (inactive).

Question: How did the growth turn out when `CNc1ncc2cc(-c3cc(NC(=O)NCCC(C)(C)C)c(F)cc3C)c(C)nc2n1` was run?
Answer: Its growth is 6.32% (active).

Question: For `CC(=O)Oc1ccc(Br)cc1C(=O)O`, which growth is on record?
Answer: The growth was 101% (inactive).

Question: How did the growth turn out when `NS(=O)(=O)c1ccc(CCN2C(=O)/C(=C\c3ccc(Cl)cc3)C=C2c2ccc3ccccc3c2)cc1` was run?
Answer: The growth was 99.5% (inactive).

Question: For `COc1ccc(CNCCN2C(=O)c3ccc4c5c(ccc(c35)C2=O)C(=O)N(CCNCc2ccc(OC)cc2)C4=O)cc1`, which growth is on record?
Answer: Its growth is -63.4% (active).

Question: Which growth does the source give for `COc1ccc(/C(=C\c2cc(OC)c(OC)c(OC)c2)C(=O)Nc2nc3ccc(Cl)cc3s2)cc1` here?
Answer: Its growth is 81.4% (inactive).

Question: `CC(C)N(CCOC(=O)Nc1ccccc1Cl)C(C)C` was tested. Which growth did it give?
Answer: The growth was 103% (inactive).

Question: With `COc1ccc(NC(=O)C2CC3C=CC2C3)c([N+](=O)[O-])c1` (stereo not given) as the compound, how does the growth read?
Answer: The growth was 86.2% (inactive).

Question: With `O=C(O)[C@@H]1[C@H]2C[C@H]3c4[nH]c5ccccc5c4CCN3C[C@@H]2CC[C@@H]1O` as the compound, how does the growth read?
Answer: The growth was 128% (inactive).

Question: Which growth does the source give for `O=C(NC1CCC(Br)CC1)C1CCCC(S(=O)(=O)NC2CCCCC2)C1` (stereo not given) here?
Answer: The growth was 4.46% [25 µM] (active).

Question: With `COc1ccc2[nH]c(=O)c3c4ccccc4cn3c2c1` as the compound, how does the growth read?
Answer: The growth was -28.4% (active).

Question: How did the growth turn out when `COc1ccc2c(c1)/C(=C\c1c[nH]c3ccc(F)cc13)C(=O)N2` was run?
Answer: Its growth is 88.3% (inactive).

Question: With `O=S(=O)(NCCCNc1cc(-c2cn(-c3ccccc3)nc2-c2cccc(O)c2)ccn1)c1ccc(Br)cc1` as the compound, how does the growth read?
Answer: Its growth is -13.1% (active).

Question: How did the growth turn out when `O=C(Nc1cc(=O)[nH]c(=O)[nH]1)C(Cl)Cl` was run?
Answer: The growth was 99.4% (inactive).

Question: `C[C@@H](c1ccc2c(c1)[nH]c1ccc(Cl)cc12)c1nc2ccc(Cl)cc2[nH]1` was tested. Which growth did it give?
Answer: The growth was 0.0537% (active).

Question: With `CSc1nc(O)c(-c2ccccc2)c(=O)[nH]1` as the compound, how does the growth read?
Answer: Its growth is 89.5% (inactive).

Question: For `CC(C)(C)[C@H](OCc1cn([C@H]2C[C@@H](O)[C@@H](CO)O2)c(=O)[nH]c1=O)c1ccc(C#Cc2ccccc2)cc1[N+](=O)[O-]`, which growth is on record?
Answer: The growth was 70.4% (inactive).

Question: For `CSc1ccccc1C#C/C=C\C#Cc1ccccc1N1CCCCC1=O`, which growth is on record?
Answer: The growth was 107% (inactive).

Question: For `CC[C@H](Nc1nc(C)nc(N)c1C#N)c1nc2cccc(NCc3ccc(C(=O)NO)cc3)c2c(=O)n1-c1ccccc1`, which growth is on record?
Answer: Its growth is -30.5% (active).

Question: With `NCCCc1nnc(CCC(=O)c2nc3ccccc3[nH]2)o1` as the compound, how does the growth read?
Answer: The growth was 92.3% (inactive).

Question: With `Cc1cn(C2CCCCC2)c(=O)[nH]c1=O` as the compound, how does the growth read?
Answer: The growth was 96.7% (inactive).

Question: How did the growth turn out when `NC1=Nc2ccccc2N(O)N1` was run?
Answer: Its growth is 88.4% (inactive).

Question: `N=C(N)c1ccc(-c2ccc(-c3ccc(Cl)cc3)o2)o1` was tested. Which growth did it give?
Answer: The growth was -53.5% (active).

Question: With `Cc1nn(-c2ccc(-c3ccc(OC(F)(F)F)cc3)cc2)c2nc(Cc3ccccc3)nc(N)c12` as the compound, how does the growth read?
Answer: Its growth is 88.3% (inactive).

Question: Which growth does the source give for `C/C=C(\C)C(C(=O)NC1CCCCC1)N(C(=O)C1CCc2cc(F)ccc2O1)c1ccc([N+](=O)[O-])cc1` (stereo not given) here?
Answer: Its growth is 82.4% (inactive).

Question: For `C[N+]1=C(/C=C/c2ccccc2Cl)C(C)(C)c2ccccc21`, which growth is on record?
Answer: Its growth is 53.5% (inactive).

Question: For `COc1cc2c(cc1-c1c(C)noc1C)ncc1nc(C3CCOCC3)n(C3CCC(OC(F)F)CC3)c12` (stereo not given), which growth is on record?
Answer: Its growth is 7.23% (active).

Question: How did the growth turn out when `O=C(Nc1ccccc1)NS(=O)(=O)c1c[nH]c(=S)[nH]c1=O` was run?
Answer: Its growth is 77.8% (inactive).

Question: With `Fc1cc(Nc2ccc3c(OCCCN4CCOCC4)cccc3n2)ccc1Cl` as the compound, how does the growth read?
Answer: The growth was 39.1% (inactive).

Question: `CCOC(=O)c1cc(C(=O)c2cc(OC)c(OC)c(OC)c2)n2ccc(-c3cc[n+](CC(=O)c4cc(OC)c(OC)c(OC)c4)cc3)cc12` was tested. Which growth did it give?
Answer: The growth was 32.9% (inactive).

Question: Which growth does the source give for `COc1ccc(OC)c2c1CCC1(C2)NC(=O)NC1=O` (stereo not given) here?
Answer: Its growth is 111% (inactive).

Question: For `NNC(=O)c1ccccc1N`, which growth is on record?
Answer: The growth was 122% (inactive).

Question: For `CC(=O)NCC(=O)Nc1ccc(-c2nnc3ccccn23)nc1.CC(=O)NCC(=O)Nc1ccc(-c2nnc3ccccn23)nc1.[Pt+2]`, which growth is on record?
Answer: Its growth is 109% (inactive).

Question: How did the growth turn out when `CC1=NN(c2ccccc2)C(=O)/C1=C\N1CC(=O)NC1=S` was run?
Answer: The growth was 103% (inactive).

Question: `Nc1ccccc1NC(=O)c1ccc(CN2CCC/C(=C\c3cccc(Cl)c3)C2=O)cc1` was tested. Which growth did it give?
Answer: Its growth is -24.5% (active).

Question: How did the growth turn out when `CN(C)c1ccc(/C=N\Nc2cc(=O)[nH]c3ccc(Cl)cc23)cc1` was run?
Answer: The growth was 98.2% (inactive).

Question: Which growth does the source give for `COc1ccccc1N1CCN(CC(O)COc2c(Br)c(Br)c(Br)c3c2OC(C)(C)C3)CC1` (stereo not given) here?
Answer: Its growth is 10.3% (inactive).

Question: `c1ccc([C@H]2CN3CCSC3=N2)cc1` was tested. Which growth did it give?
Answer: Its growth is 99.1% (inactive).

Question: Which growth does the source give for `Cc1ccc(S(=O)(=O)n2cc(CNc3ccc(N4CCOCC4=O)cc3)c3ccccc32)cc1` here?
Answer: Its growth is 66.7% (inactive).
